Records with an inconclusive call do not appear. Active and inactive are the calls of the source.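 How the source made its calls, unless noted: active means viability at or below 10% of carrier control in both of two separate runs; inconclusive means viability at or below 10% in only one of the two runs; inactive means the rest.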
Tests used:
[1] = Her2 expression decrease, cell viability multiplex – SKBR3 breast tumor cells, AlphaScreen, ATP viability, primary screen (AID 461;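 active means Her2 level under about 52% in both replicate screens, with viability over 70% of control, limit read from the data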;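 on Her2 level: lower value means less Her2 protein in the cells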;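 on viability: percent of carrier control wells set as 100% viability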); details: SKBR3 Her2 protein level, 18-24 h, measured here: SKBR3 viability, ATP luminescence, at 10 µM
[2] = molecular target: Receptor tyrosine-protein kinase erbB-2 (Homo sapiens) (UniProt P04626); assay: as above; details: 18-24 h, at 10 µM, stronger effect = lower value
[3] = reduced viability of SK-BR-3 breast cancer cells – cell-based, 24 h, human, pilot screen (AID 572); details: SK-BR-3 viability, CellTiter-Glo luminescence, at 10 µM, stronger effect = lower value;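 further: compound exposure lasted between 18 and 24 h rather than exactly 24 h; 100% = carrier-treated control wells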
[4] = HUVEC growth inhibition – cell-based, human, primary screen (AID 575;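 active means viability at or below 30% in both replicate assays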;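 further: 100% = median of untreated cell wells with 0.1% DMSO on each plate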); details: HUVEC proliferation, CellTiter-Glo luminescence, 72 h; at 10 µM; stronger effect = lower value
[5] = H69AR cell proliferation blockers – human, duplicate replicates, primary screen (AID 580;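 active means viability at or under a set limit in both replicates, limit being median viability minus 3 SD, cut at about 48% in these data, passing the limit was not always enough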;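 further: 100% = mean luminescence of untreated wells and 0% = no signal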); details: H69AR lung tumor cells viability, ATP luminescence, 72 h; at 10 µM; stronger effect = lower value
[6] = MRP1 drug-resistance reversers in H69AR cells – cell-based, doxorubicin co-treatment, pilot screen (AID 601;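 active means viability loss from added drug above about 55%, and viability with drug at most 40%, in both replicates, limit read from the data, passing the limit was not always enough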); details: CellTiter-Glo, 72 h, at 10 µM; for differential viability (reversal): stronger effect = higher value
[7] = yeast transport mutant growth inhibition pilot in 384-well plates, post-Golgi transport modulator project (AID 636; in the data active means inhibition above about 31%); details: absorbance 615 nm, about 18 h, stronger effect = higher value
[8] = growth suppression of yeast trafficking mutant, preliminary HTS, modulators of trafficking downstream of Golgi apparatus project, 1536-format plate, OD 615 nm (AID 637; in the data active means inhibition above about 30%); details: yeast transport mutant growth, absorbance 615 nm, 18 h; stronger effect = higher value
[9] = S. cerevisiae growth inhibition in permissive medium (OD615), pilot counter-assay for S. cerevisiae lifespan shortening project, permissive growth control (AID 705;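 active means growth inhibition above 25% in both replicates, a cutoff set 3 SD above the mean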); details: OD615, 24 h, at 10 µM, stronger effect = higher value
[10] = S. cerevisiae growth inhibition in restrictive medium, OD615, pilot screen, restrictive growth control, yeast lifespan reduction project (AID 706;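 active means growth inhibition above a set limit, 3 SD over mean compound inhibition, in both replicates, cut at about 43% in these data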;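 further: modified DeaD lifespan yeast strain shifted to restrictive glucose medium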); details: OD615, 48 h, at 10 µM, stronger effect = higher value
[11] = doxorubicin toxicity protection in MRP-1 cells – H69AR cells, CellTiter-Glo, duplicate, MRP-1 activator project, pilot screen (AID 807;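 active means viability increase at or above a cutoff of the median across tested compounds plus 3 SD, cut at about 8.5% in these data, passing the limit was not always enough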;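 further: compound pretreatment 18-22 h then 72 h combined with doxorubicin; 0% = doxorubicin alone and 100% = vehicle without doxorubicin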); details: H69AR viability with doxorubicin, CellTiter-Glo luminescence; at 10 µM; stronger effect = higher value
[12] = viability of HCT116 without oncogenic beta-catenin – human colon tumor cells, pilot screen (AID 823;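 active means cell viability at or below a set limit in both duplicate runs, the limit being the all-compound median minus 4 SD, cut at about 23% in these data, passing the limit was not always enough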;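 further: 0% = wells killed by 20 µM Hyamine and 100% = untreated DMSO cell wells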); details: HCT116 beta-catenin knockout viability, CellTiter-Glo, 60 h; at 10 µM; stronger effect = lower value
[13] = viability of PTEN-null HCT116 cells – cell-based, HCT116 clonal line, CellTiter-Glo, pilot screen (AID 824;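 active means viability at or below 27.92% in each of two runs, the all-compound median minus 4 SD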;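 further: 0% = 20 µM Hyamine control and 100% = vehicle cell control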); details: HCT116 PTEN-deleted viability, 60 h, at 10 µM, stronger effect = lower value
[14] = RAM pathway blockade in budding yeast – dse1pr::URA3 reporter, 5-FOA selection, pilot screen (AID 869;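 active means inhibition over a set limit, the all-compound mean plus 3 SD, in both replicate runs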;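 further: 0% = DMSO wells with no growth and 100% = 10 µM 1-NA-PP1 with full growth; RAM network block rescues cells from 5-FOA so hits raise OD615 growth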); details: S. cerevisiae dse1pr::URA3 5-FOA growth, OD615, 2 d; at 10 µM; stronger effect = higher value; strain carries analog-sensitive mutant Cbk1 kinase
[15] = RAM signaling pathway blockade in yeast – S. cerevisiae, Pdr1DBD-CYC8 efflux-inhibited sensitized strain, primary screen (AID 1298;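 active means RAM network inhibition above 8.4% in each of two replicates, 3 SD over the compound average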;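 further: 0% = DMSO untreated cells without growth and 100% = 10 µM 1-NA-PP1 full growth; higher means more yeast growth rescued from 5-FOA killing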); details: S. cerevisiae cbk1-as DSE1-URA3 strain, 5-FOA growth OD615, 2 d; at 50 µM; stronger effect = higher value
[16] = H69AR cells + 2 uM doxorubicin, measured here: viability with 2 uM doxorubicin, stronger effect = lower value
[17] = H69AR cells, compound alone cytotoxicity

Receptor tyrosine-protein kinase erbB-2 (Homo sapiens), sequence (P04626 whole entry, looked up): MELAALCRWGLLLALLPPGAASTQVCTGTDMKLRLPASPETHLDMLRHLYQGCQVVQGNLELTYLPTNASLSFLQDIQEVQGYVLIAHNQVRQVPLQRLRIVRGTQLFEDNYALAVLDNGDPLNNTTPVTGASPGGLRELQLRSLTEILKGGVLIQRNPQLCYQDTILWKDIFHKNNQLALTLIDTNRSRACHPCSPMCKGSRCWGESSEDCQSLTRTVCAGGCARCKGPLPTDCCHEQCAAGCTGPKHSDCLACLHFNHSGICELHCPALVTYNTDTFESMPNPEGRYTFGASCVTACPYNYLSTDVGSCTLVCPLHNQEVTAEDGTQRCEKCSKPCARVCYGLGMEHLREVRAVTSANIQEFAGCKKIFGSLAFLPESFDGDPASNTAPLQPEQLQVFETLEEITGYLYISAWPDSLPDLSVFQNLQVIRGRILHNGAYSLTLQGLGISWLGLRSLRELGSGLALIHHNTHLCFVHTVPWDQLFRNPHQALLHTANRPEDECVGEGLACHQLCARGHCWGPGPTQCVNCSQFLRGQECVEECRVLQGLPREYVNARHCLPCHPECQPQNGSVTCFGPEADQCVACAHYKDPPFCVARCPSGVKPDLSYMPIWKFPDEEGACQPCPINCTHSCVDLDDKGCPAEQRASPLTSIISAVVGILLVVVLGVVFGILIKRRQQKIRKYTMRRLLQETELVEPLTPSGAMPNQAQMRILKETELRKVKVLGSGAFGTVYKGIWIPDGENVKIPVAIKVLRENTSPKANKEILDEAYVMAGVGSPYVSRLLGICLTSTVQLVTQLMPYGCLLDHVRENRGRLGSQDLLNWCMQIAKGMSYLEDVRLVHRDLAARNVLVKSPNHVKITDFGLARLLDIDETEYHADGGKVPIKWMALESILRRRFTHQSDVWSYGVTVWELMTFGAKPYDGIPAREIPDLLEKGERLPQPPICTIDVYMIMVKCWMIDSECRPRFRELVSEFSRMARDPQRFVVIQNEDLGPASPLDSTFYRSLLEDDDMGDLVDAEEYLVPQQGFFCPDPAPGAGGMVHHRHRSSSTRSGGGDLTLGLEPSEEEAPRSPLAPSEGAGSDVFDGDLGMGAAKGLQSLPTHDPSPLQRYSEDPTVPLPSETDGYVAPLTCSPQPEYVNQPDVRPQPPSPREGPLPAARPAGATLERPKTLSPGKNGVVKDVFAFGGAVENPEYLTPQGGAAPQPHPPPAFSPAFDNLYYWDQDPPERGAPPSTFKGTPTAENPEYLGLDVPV

Structure (SMILES) | viability [1] | Her2 level [2] | viability [3] | viability [4] | viability [5] | differential viability (reversal) ([6]; H69AR cells + 2 uM doxorubicin) | viability [6, 16] | viability [6, 17] | inhibition [7] | inhibition [8] | growth inhibition [9] | growth inhibition [10] | viability increase [11] | viability [12] | viability [13] | inhibition [14] | RAM network inhibition [15]
COc1ccccc1-c1cc2nc(C)c(CCC(=O)NCc3ccco3)c(C)n2n1 | 80% | 88% (inactive) | 80% (inactive) | 88% (inactive) | 89.9% (inactive) | 1.59% (inactive) | 88.3% | 89.9% | -2.69% (inactive) | 0.33% (inactive) | -2.34% (inactive) | -6.24% (inactive) | -3.72% (inactive) | 97.2% (inactive) | 98.1% (inactive) | 1.53% (inactive) | 4.36% (inactive)
CCCCOCCCNC(=O)c1ccc(NC(C)=O)cc1 | 108% | 133% (inactive) | 108% (inactive) | 86.3% (inactive) | 96.6% (inactive) | 10% (inactive) | 86.6% | 96.6% | 1.04% (inactive) | -10.7% (inactive) | -9.19% (inactive) | -26.5% (inactive) | 0.09% (inactive) | 104% (inactive) | 97.4% (inactive) | 1.42% (inactive) | -0.63% (inactive)
COc1ccc(-c2nc3c(c(SCC(=O)N4CCOCC4)n2)COC(C)(C)C3)cc1 | 111% | 113% (inactive) | 111% (inactive) | 85.5% (inactive) | 89.2% (inactive) | -2.95% (inactive) | 92.1% | 89.2% | -2% (inactive) | 13.8% (inactive) | 2.8% (inactive) | -4.27% (inactive) | -1.69% (inactive) | 101% (inactive) | 103% (inactive) | 0.94% (inactive) | 2.02% (inactive)

From PubChem BioAssay
